Drawing on PubChem BioAssay AID602156 (GNF / Scripps Winzeler lab, 2011), this text covers outcome for 38 molecules.

The structures appear in SMILES notation. The campaign covered roughly 5,700 compounds. About 280 (4.9%) were called active. How the calls were made is not given here. These entries were drawn from the full list.

This assay can be described thus: Plasmodium liver-stage growth inhibition, dose response, imaging, Malaria Box, P. yoelii, HepG2-A16-CD81EGFP (AID 602156). Particulars: P. yoelii liver stage in HepG2-A16-CD81EGFP.
For the molecule `Oc1ccc(-c2nc3ccccc3s2)cc1CN1CCCCC1`, the molecule was called inactive. Turning to `O=C1CSC(=S)N1c1cccc(Cl)c1`, the molecule was called inactive. As for `CC[C@@H]1CCC[C@H](C)CC[C@@H](O[C@@H]2O[C@@H](C)[C@@H](O)[C@@H](N)[C@H]2O)[C@H](CC)CCCNC1=O`, the molecule was called inactive. Take `CN(CCCNc1nc2ccccc2c2nc(-c3cccnc3)nn12)Cc1ccccc1`: the outcome was inactive. As for `O=C(Cc1ccccc1)NCc1ccc(Nc2c(-c3cccnc3)nc3ccccn23)cc1`, the entry is “inactive”.

On to `CCCCCCCSc1c(O)c2ccc(Cl)cc2[nH]c1=O`, for which the result was inactive. For the molecule `COc1ccc(Nc2ncnc3[nH]c(-c4cccc([N+](=O)[O-])c4)cc23)cc1`, the result was inactive. For `C1CCC(CN2CCc3nc(N4CCCCC4)sc3C2)CC1`, the result was inactive. To `CC(=O)N(C1=C(N(C)C)C(=O)c2ccccc2C1=O)c1cccc(O)c1` belongs “inactive”; to `Oc1ccc(Br)cc1C=NNc1nc2ccccc2[nH]1`, “inactive”. As for `CCCOC(=O)C1=C(C)NC2=C(C(=O)CC(c3ccc(OC)c(OC)c3)C2)C1c1ccccc1C` (stereo not drawn), the entry is “inactive”; as for `CN(C=Cc1sc2ccc3ccccc3c2[n+]1C)c1ccccc1`, “inactive”; as for `Oc1ccc(-c2cncnc2)cc1CNC1CCN(Cc2ccccc2)CC1`, “inactive”. Take `CC(C)CN(CC(=O)N1CCC(Nc2nsc3ccccc23)C1)S(C)(=O)=O` (stereo not drawn): the molecule was called inactive. As for `COc1ccc2[nH]c(-c3ccccc3)cc(=O)c2c1`, the entry is “inactive”; as for `COc1ccc(Nc2nc(Nc3ccc(OC)cc3)c3ccccc3n2)cc1`, “inactive”; as for `CC(=O)Nc1ccc(C2NC(=O)NC3=Nc4ccccc4SC(c4ccccc4)=C32)cc1` (stereo not drawn), “inactive”. To `Cc1cccc(CSc2nnc(C(Cc3ccccc3)NC(=O)C3CCCCC3)n2-c2ccc(Cl)cc2Cl)c1` (stereo not drawn) belongs “inactive”. To `Cc1cc(Nc2ccc(C)c(F)c2)n2nc(C)nc2n1` belongs “inactive”.

With `CCN1CCN(c2nc3ccccn3c(=O)c2C=C2SC(=S)N(C(C)C)C2=O)CC1`, the call was inactive. To `CCOc1ccccc1C=NNc1nc(Nc2ccccc2)nc(Nc2ccccc2)n1` belongs “inactive”; to `Cc1cc(C)nc(NNc2c([N+](=O)[O-])cccc2[N+](=O)[O-])n1`, “inactive”; to `O=c1c(NCc2ccco2)nc2cc(Cl)ccc2n1CCNc1ncc(C(F)(F)F)cc1Cl`, “inactive”. To `Cn1c(=O)n(C)c2cc(NC(=O)CCl)ccc21` belongs “inactive”.

With `Oc1ccccc1-c1nc2ncccn2c1Nc1cccc(C(F)(F)F)c1`, the call was inactive. As for `Cc1cc2cc3c(cc2c(C)n1)c1ccccc1n3C`, the entry is “inactive”; as for `Cc1ccc(N=C2NC(=O)C(=Cc3ccc(N(C)C)cc3)S2)cc1`, “inactive”.

`c1ccc(CN2CCC(NCc3c[nH]c4ccccc34)CC2)cc1`: the molecule was classed as inactive. For the molecule `Cc1ccccc1S(=O)Cc1ccc(C(=O)N2CCN(c3ccccn3)CC2)o1` (stereo not drawn), the outcome was inactive. On to `CCN1C(=Cc2ccc3cc(C)ccc3[n+]2C)C=Cc2cc(C)ccc21`, for which the molecule was called inactive.

As to `O=C(NCc1ccccc1)c1cnc(NCCCn2ccnc2)nc1NCCc1ccccc1`, the molecule was called inactive.

Take `N#Cc1ccccc1Cn1nc(-c2cccnc2)oc1=O`: the call was inactive. With `Clc1ccc(-c2c[n+](Cc3ccc(Cl)c(Cl)c3)c3n2CCC3)cc1`, the outcome was inactive. On to `c1ccc(Cn2c(N=Nc3c(Nc4ccccc4)ccc4ccccc34)nc3ccccc32)cc1`, for which the molecule was called inactive. As for `COC(=O)c1c(-c2c(F)cccc2Cl)noc1/C=C/Nc1ccccc1`, the entry is “inactive”; as for `CCCN(CCC)C(=O)Cn1ccc(=N)c2ccccc21`, “inactive”; as for `O=C1N(Cc2cc3ccccc3s2)CC2CN(Cc3ccccc3)CCN12` (stereo not drawn), “inactive”.

In the case of `O=C1N(Cc2cc3ccccc3s2)CC2CN(Cc3ccoc3)CCN12` (stereo not drawn), the molecule was classed as inactive.
